Screening data (PubChem)
MEKK3 PB1 HTS – modulators (inhibitors or enhancers) of MEK5 binding to human MEKK3 PB1 domain. bead-based flow cytometry, Alexa488-MEK5 binding to MEKK3; actives lie on both sides; 0 = blocked by unlabeled MEK5, 100 = vehicle. 1.4% of 290,000 active. Q99759. binding response (% of control), % at 10 µM;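 active = binding response more than 3 SD above or below the average of its plate-row segment, actives on both sides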;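 note: Alexa488 bead fluorescence after subtracting the streptavidin-only scavenger bead signal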
Target sequence (Q99759 whole entry, looked up, the tested form may be a part): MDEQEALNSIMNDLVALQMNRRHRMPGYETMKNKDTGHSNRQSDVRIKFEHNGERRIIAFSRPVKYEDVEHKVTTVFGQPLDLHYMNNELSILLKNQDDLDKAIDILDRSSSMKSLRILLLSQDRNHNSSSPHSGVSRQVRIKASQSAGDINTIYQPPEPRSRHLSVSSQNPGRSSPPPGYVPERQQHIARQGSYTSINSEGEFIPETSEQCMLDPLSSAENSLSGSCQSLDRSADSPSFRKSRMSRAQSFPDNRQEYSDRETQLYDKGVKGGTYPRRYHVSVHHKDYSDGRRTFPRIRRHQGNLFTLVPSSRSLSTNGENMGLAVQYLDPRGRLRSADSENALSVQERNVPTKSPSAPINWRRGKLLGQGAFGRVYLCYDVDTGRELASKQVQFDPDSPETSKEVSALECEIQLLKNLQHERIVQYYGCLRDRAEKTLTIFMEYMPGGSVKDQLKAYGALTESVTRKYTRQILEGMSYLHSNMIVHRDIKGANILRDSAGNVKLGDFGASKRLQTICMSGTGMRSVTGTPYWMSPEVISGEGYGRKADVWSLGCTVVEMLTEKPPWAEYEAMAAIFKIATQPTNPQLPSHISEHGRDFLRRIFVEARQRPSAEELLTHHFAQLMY
MEKK2 mut-MEK5 – signal of MEK5 binding to mutant human MEKK2 PB1 domain. bead flow cytometry, Alexa488-MEK5 binding to MEKK2 mutant. percent response, % at 10 µM. 0.35% of 290,000 active. AID 1530; in the data active = percent response above about 24%, passing the limit was not always enough
MEKK2 WT-MEK5 – raises or lowers MEK5 binding to wildtype human MEKK2 PB1 domain; AID 1531; Q9Y2U5; 1.1% of 290,000 active; binding response (% of control), % at 10 µM; bead flow cytometry, Alexa488-MEK5 binding to MEKK2 WT; actives lie on both sides; in the data active = binding response below about 67% or above about 130%
VLA-4 inh – inhibition in a human VLA-4 binding assay; 0.2% of 330,000 active; P13612; AID 2557; inhibition, % (about 7 µM as worked out from the volumes in the protocol); VLA-4 expressing cells, ligand binding flow cytometry; in the data active = inhibition above about 50%
MEKK2wt confirm – raises or lowers MEK5 binding to wildtype human MEKK2, retest; shares compounds with MEKK3 PB1 HTS; binding response (% of control), % at 10 µM; 2.4% of 5,900 active; bead flow cytometry, Alexa488-MEK5 binding to MEKK2 WT; actives lie on both sides; AID 1892; in the data active = binding response below about 16% or above about 210%; inactive = in between
MEKK2mut-MEK5 – signal of MEK5 binding to mutant human MEKK2, retest | percent response, % at 10 µM | shares compounds with MEKK3 PB1 HTS | 2% of 5,900 active | bead flow cytometry, Alexa488-MEK5 binding to MEKK2 mutant; in the data active = percent response mostly above about 71%, no sharp cut-off; inactive = mostly below about 38%;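 note: higher means compound restores mutant binding toward wildtype level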
MEKK3-MEK5 inh – MEKK3-MEK5 PB1 inhibition, single concentration confirmation; binding response (% of control), % at 10 µM; 1.8% of 5,900 active; shares compounds with MEKK3 PB1 HTS; bead flow cytometry, Alexa488-MEK5 binding to MEKK3; stronger effect = lower value; AID 1894;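 active = binding response below 72% of control, or above a set upper limit, though filed actives all read lower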;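 note: 100% = DMSO only wells and 0% = binding blocked by excess unlabeled MEK5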
The depositor's hits bear a star; nt = no result given; [ ] = dose if it differs, or a comment. A selection: hits, their analogues and other compounds. The true share with any hit is near 2.2%.

SMILES | MEKK3 PB1 HTS | MEKK2 mut-MEK5 | MEKK2 WT-MEK5 | VLA-4 inh | MEKK2wt confirm | MEKK2mut-MEK5 | MEKK3-MEK5 inh
CCCOc1ccc(CCCN=C(N)N)cc1Cl | 102.0 | 13.0 | 113.0 | 14.2 | nt | nt | nt
Cc1ccc(-c2n[nH]c(=S)n2/N=C/c2ccc(C)o2)cc1 | 151.0* | 1.0 | 111.0 | 33.5 | 105.0 | 1.0 | 105.0
CCOC(=O)Cc1cc(=O)n2[nH]cc(-c3cccc(Br)c3)c2n1 | 98.0 | -2.0 | 95.0 | 1.2 | nt | nt | nt
COc1ccc(C2CC(=O)Oc3c(C(CCN4CCCCC4)c4ccc(N(C)C)cc4)c(OC)cc(OC)c32)cc1 (centres undefined) | 95.0 | 17.0 | 156.0* | nt | 141.0 | 28.0 | 105.0
O=C(c1cc(F)c(F)cc1Cl)N1CCN(c2ncccn2)CC1 | 102.0 | 9.0 | 105.0 | 1.5 | nt | nt | nt
C#CCOCCOCCOCCNc1nc(N2CCN(C(=O)[C@H](CCC(=O)O)n3cc([C@@H](N)CO)nn3)CC2)nc(N2CCN(C(=O)[C@H](CCC(=O)O)n3cc([C@@H](N)CCSC)nn3)CC2)n1 | nt | nt | nt | 0.0 | nt | nt | nt
CC1CCCCN1CCNC(=O)C1CCN(S(=O)(=O)N2CCCCC2)CC1 (centres undefined) | 101.0 | 2.0 | 102.0 | 17.8 | nt | nt | nt
Cc1ccc(NC(=O)C(C)N2C(=O)c3ccccc3C2=O)cc1C (centres undefined) | 106.0 | 7.0 | 107.0 | 6.7 | nt | nt | nt
O=c1ccc(Cl)cn1Cc1ccccc1F | 127.0* | 7.0 | 91.0 | 5.1 | 95.0 | -2.0 | 95.0
CN(C)c1ccc(/C=N/Nc2nncc3ccccc23)cc1 | 103.0 | 4.0 | 108.0 | 2.0 | nt | nt | nt
Cc1cccc(C(=O)NCc2nnc3c4ccccc4c(-c4ccccc4)nn23)c1 | 146.0* | 0.0 | 107.0 | -1.5 | 95.0 | -4.0 | 94.0
COc1cc(/C=N/NC(=O)/C(=C\c2ccc3c(c2)OCO3)NC(=O)c2ccccc2)ccc1O | 142.0* | 1.0 | 103.0 | 0.6 | 104.0 | 5.0 | 107.0
Cc1ccccc1NC(=O)C(C)N1C(=O)c2ccccc2C1=O (centres undefined) | 104.0 | 6.0 | 106.0 | 24.7 | nt | nt | nt
COc1ccc2nc(NC(=O)c3sc4nc(C)cc(C)c4c3N)sc2c1 | 48.0*[inhibitor] | -11.0 | 48.0 | -3.9 | 90.0 | -5.0 | 90.0
CC(C)(C)c1ccc(OC(=O)c2ccc(-n3cncn3)nc2)cc1 | 107.0 | 0.0 | 102.0 | 2.1 | nt | nt | nt
Cc1nc2cc(C(=O)OCC(=O)Nc3ccc(C#N)cc3)ccc2n1-c1ccccc1 | 98.0 | -2.0 | 96.0 | 30.4 | nt | nt | nt
COc1ccc(-n2c(=S)[nH]c3cc(C(=O)Nc4cccc(C)c4)ccc3c2=O)cc1 | 155.0* | -1.0 | 105.0 | 13.7 | 101.0 | 4.0 | 103.0
CCn1c(SCC(=O)N=Nc2c(O)[nH]c3ccccc23)nnc1-c1ccc(C(C)(C)C)cc1 | 132.0* | 1.0 | 111.0 | 10.0 | 99.0 | -3.0 | 99.0
CCCCCCCCCCOC(=O)Cn1c(COc2cccc(C)c2)[n+](C)c2ccccc21 | 123.0* | 112.0* | 402.0* | 1.7 | 254.0* | 90.0* | 109.0
COc1ccc(NC(=O)CSc2nnc3ccc(-c4ccccn4)nn23)cc1OC | nt | nt | nt | 10.3 | nt | nt | nt
C#CCOCCOCCOCCNc1nc(N2CCN(C(=O)[C@H]([C@@H](C)CC)n3cc([C@@H](N)Cc4ccc(O)cc4)nn3)CC2)nc(N2CCN(C(=O)[C@H]([C@@H](C)CC)n3cc([C@@H](N)CC(C)C)nn3)CC2)n1 | 94.0 | 20.0 | 139.0* | 0.9 | 134.0 | 19.0 | 101.0
C=CCC[C@@H](Cc1ccc(F)cc1)C(=O)OCCNC(=O)[C@H](CC=C)CC(=O)NCCO | nt | nt | nt | -6.3 | nt | nt | nt
Cc1ccnc(NC(=O)c2cc(S(=O)(=O)N3CCCCC3)ccc2Cl)c1 | 134.0* | 8.0 | 125.0 | -1.8 | 104.0 | 7.0 | 106.0
NC(N)=N/N=C/c1ccc(OCc2ccccc2Cl)cc1 | 111.0 | 49.0* | 208.0* | 24.6 | 209.0* | 45.0 | 103.0
c1csc(-c2cn3ccc4ccccc4c3n2)c1 | 6.0*[inhibitor] | -18.0 | 7.0*[inhibitor] | 3.8 | 105.0 | 7.0 | 108.0
SMILES | MEKK3 PB1 HTS | MEKK2 mut-MEK5 | MEKK2 WT-MEK5 | VLA-4 inh | MEKK2wt confirm | MEKK2mut-MEK5 | MEKK3-MEK5 inh
COc1ccc(OC)c(NC(=O)c2cc(-c3cc(Cl)ccc3O)n[nH]2)c1 | 145.0* | 8.0 | 130.0 | 17.8 | 93.0 | -3.0 | 98.0
COc1ccc(CNCc2cccn2C)cc1 | 111.0 | 28.0* | 120.0 | 7.8 | 110.0 | 0.0 | 98.0
COc1ccc(NC(=O)c2cccc3cccnc23)cc1S(N)(=O)=O | 103.0 | 2.0 | 111.0 | 2.3 | nt | nt | nt
CCOC(=O)c1cc(C#N)c(N2CCN(C)CC2)nc1-c1ccccc1 | 106.0 | -2.0 | 104.0 | -3.1 | nt | nt | nt
Cc1ccc(CSCCC(=O)NCCC2=CCCCC2)cc1 | 130.0* | 1.0 | 114.0 | 2.4 | 106.0 | 2.0 | 101.0
COC(=O)C(C)Sc1nc2ccsc2c(=O)n1Cc1ccccc1 (centres undefined) | 98.0 | 1.0 | 95.0 | -1.8 | nt | nt | nt
OCCCCNCc1ccc(OCc2ccccc2Cl)cc1 | 101.0 | 27.0* | 163.0* | 15.5 | 170.0 | 41.0 | 111.0
CCN(CC)C(=O)CC(c1cc(OC)c(OC)c(OC)c1)c1c(OC)cc(OC)c2c(-c3ccccc3)cc(=O)oc12 (centres undefined) | 133.0* | -2.0 | 160.0* | -3.4 | 96.0 | -6.0 | 97.0
COc1ccc(/C=C/C(=O)NCCn2c(C)cc3ccccc32)cc1OC | 67.0*[inhibitor] | 5.0 | 83.0 | -2.2 | 110.0 | 11.0 | 103.0
COc1cccc2cc(C(=O)N(Cc3ccccc3)CC3CCCO3)c(=O)oc12 (centres undefined) | 124.0* | 5.0 | 88.0 | 3.2 | 100.0 | 7.0 | 100.0
CCOC(=O)/C(C#N)=C/c1cc2ccc(C)cc2nc1Cl | 57.0*[inhibitor] | -2.0 | 91.0 | 3.6 | 100.0 | -6.0 | 99.0
CC1CCN(S(=O)(=O)c2ccc(S(=O)(=O)NCC(=O)C(C)(C)C)cc2)CC1 | 23.0*[inhibitor] | -22.0 | 32.0*[inhibitor] | -6.2 | 96.0 | -7.0 | 99.0
CCN1CCN(C(c2ccc(OC)cc2)c2nnnn2Cc2ccc3c(c2)OCO3)CC1 (centres undefined) | 144.0* | 7.0 | 132.0 | -0.8 | 100.0 | 1.0 | 101.0
CC(NC(=O)NC12CC3CC(CC(C3)C1)C2)c1ccc2c(c1)OCO2 (centres undefined) | 99.0 | -1.0 | 93.0 | 13.7 | nt | nt | nt
COc1cccc(OC)c1OCCCCCc1c(C)n[nH]c1C | 111.0 | 10.0 | 109.0 | 8.8 | nt | nt | nt
